An excerpt weighted towards active compounds, which were near 4.4% of everything screened.
TIM10 inh = growth inhibitors of isogenic TIM10 control yeast, primary screen, counter-screen for tim10-1 yeast inhibitor project, luminescence, uHTS; S. cerevisiae TIM10 strain growth, BacTiter-Glo luminescence, 24 h; inhibition, % at 10 µM; 330,000 tested, 1.4% active;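 active = inhibition of 40% or more at the single tested concentration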;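 also: wild-type TIM10 isogenic control strain grown at permissive 25 °C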
tim23-1 inh = growth inhibitors of tim23-1 mutant yeast, primary screen, luminescence, uHTS. S. cerevisiae tim23-1 growth, BacTiter-Glo luminescence, 24 h. inhibition, % at 20 µM. 330,000 tested, 1.3% active;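 active = growth inhibition of the mutant yeast at or above 50%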;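 also: temperature-sensitive mutant grown at 25 °C; plate controls were DMSO-treated mutant yeast for no effect and medium wells lacking yeast for full effect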
SKKanGAS inh = S. pyogenes SKKanGAS growth inhibitors in kanamycin, primary screen, streptokinase expression inhibitor project, SKKanGAS strain, BacTiter-Glo luminescence. AID 1662, 2009. 6 h. inhibition, % at 7.5 µM. 300,000 tested, 1.3% active;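 active = mean replicate score, as percent of positive control median, at least 50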;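 also: strain carries kanamycin resistance gene driven by streptokinase promoter and grows in 40 µg/ml kanamycin; loss of luminescence reflects streptokinase promoter inhibition or plain growth inhibition; 0% = median of DMSO wells and 100% = positive control at its reference dose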
tim10-1 inh = growth inhibitors of tim10-1 mutant yeast, primary screen, luminescence, uHTS | 330,000 tested, 2.2% active | AID 463190, 2010 | inhibition, % at 20 µM | S. cerevisiae tim10-1 ts strain growth, BacTiter-Glo, 24 h;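 active = inhibition of at least 40%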;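 also: mutant grown at 25 °C; 0% = DMSO wells with yeast and 100% = wells holding no yeast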
PfHsp90 yeast 2 = growth inhibition of PfHsp90-expressing yeast, primary screen, antimalarial PfHsp90 inhibitor project, S. cerevisiae, BacTiter-Glo luminescence, single point, set 2. BacTiter-Glo ATP, 48 h; yeast lacking PDR1 and PDR3 efflux regulators. inhibition, % at 9.4 µM. 310,000 tested, 0.32% active;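 active = every replicate shows inhibition above about 80%, whatever the replicate mean, limit read from the data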;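 also: 0% = DMSO neutral controls and 100% = 20 µM radicicol positive controls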
tim10-1 conf = growth inhibitors of tim10-1 mutant yeast, confirmation, single concentration, luminescence, S. cerevisiae | shares compounds with tim10-1 inh | S. cerevisiae tim10-1 ts strain growth, BacTiter-Glo, 24 h | inhibition, % at 20 µM | 7,400 tested, 56% active | AID 463213, 2010;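 active = inhibition of yeast growth at or above a set limit in either of two repeat tests at 20 µM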;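 also: tim10-1 mutant grown at permissive 25 °C to find synthetic lethal compounds; 0% = DMSO yeast wells and 100% = medium wells without yeast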
tim10 confirm = growth inhibitors of wild-type TIM10 yeast, confirmation, counter-screen for tim10-1 synthetic lethality project, single concentration, luminescence, S. cerevisiae. shares compounds with TIM10 inh. S. cerevisiae tim10 strain growth, BacTiter-Glo luminescence, 24 h. inhibition, % at 10 µM. 4,600 tested, 63% active;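 active = inhibition of yeast growth at or above a set limit in either of two replicates at 10 µM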;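 also: this counterscreen used the strain with wild-type TIM10; 0% = yeast with DMSO and 100% = medium wells lacking yeast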
tim23-1 conf = tim23-1 mutant yeast growth inhibitors, confirmation, luminescence, single concentration. inhibition, % at 20 µM. AID 463218, 2010. shares compounds with tim23-1 inh. 4,400 tested, 83% active. S. cerevisiae tim23-1 growth, BacTiter-Glo luminescence, 24 h;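 active = inhibition above about 39% in either of two replicate wells at 20 µM, limit read from the data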;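 also: temperature-sensitive tim23-1 mutant grown at 25 °C; 0% = DMSO wells with yeast and 100% = medium wells without yeast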
* marks the source's active call; other numbers are inactive results; ? = inconclusive; · = no result given.

SMILES | TIM10 inh | tim23-1 inh | SKKanGAS inh | tim10-1 inh | PfHsp90 yeast 2 | tim10-1 conf | tim10 confirm | tim23-1 conf
CCN(C[C@H]1N[C@@](CC)(C(=O)OC)[C@H]2C(=O)N(Cc3ccccc3)C(=O)[C@@H]12)C(=O)NC(C)C | 3.8 | -5.6 | · | -9.9 | 4.9 | · | · | ·
C=C(C)COc1ccc(-c2nc(N)nc(C)c2-c2ccc(OC)cc2)c(O)c1 | 14.1 | 7.1 | -18.7 | 11.1 | -16.0 | · | · | ·
O=S(=O)(c1cccc(Cn2nnc(-c3ccccc3)n2)c1)N1CCOCC1 | 9.8 | 19.1 | · | 13.9 | 10.8 | · | · | ·
Cc1onc(-c2ccccc2)c1-c1nc2cc(Cl)ccc2c(=O)o1 | 19.2 | 68.4* | 10.6 | 43.3* | 6.5 | 17.6 | · | 52.7*
COc1ccc(/C(N)=N/OC(=O)/C=C/c2ccccc2)cc1 | 60.7* | 80.0* | 6.6 | 62.0* | 17.4 | 40.6* | 68.1* | 72.2*
COc1cc2c3c(c1)C(C)=CC(C)(C)N3C(=O)C2=O | 11.6 | 56.7* | -4.5 | 41.3* | 1.1 | 27.9 | · | 57.3*
CN(C)c1ccc(/C=C/c2ccc3ccccc3[n+]2C)cc1 | 80.6* | 75.2* | ? | 84.5* | 54.2 | 81.4* | 8.6 | 76.1*
O=C(NC(=S)Nc1cc(Cl)ccc1N1CCOCC1)c1ccccc1[N+](=O)[O-] | 45.4* | 56.4* | -1.8 | 50.9* | -29.4 | 50.0* | 46.6* | 54.9*
O=C(COC(=O)Cc1ccc(S(=O)(=O)N2CCOCC2)s1)Nc1ccccc1Cl | 3.8 | 4.1 | · | -1.9 | 16.1 | · | · | ·
COc1ccc(NC(=O)/C(Cl)=C(/Cl)S(=O)Cc2ccccc2Cl)cn1 (stereo unspecified) | 54.5* | 79.3* | · | 41.8* | 107.2* | 22.9 | 84.4* | 21.3
Cc1ccc(C(=O)Nc2nnc(-c3ccco3)o2)cc1C | 24.9 | 11.1 | ? | 39.0 | -13.0 | · | · | ·
COc1cc(/C=C/C(=O)c2c(O)ccc3c(C)cc(=O)oc23)ccc1O | 57.1* | 73.3* | 33.0 | 77.7* | -33.1 | 71.8* | 72.9* | 82.0*
CCCOc1ccc(C(=O)N/N=C/c2c[nH]c3ccc(Br)cc23)cc1 | 17.9 | 54.8* | 35.6 | 42.6* | 14.1 | 36.8* | · | 54.0*
COC(=O)c1ccccc1NC=C1C(=O)OC2(CCCCC2)OC1=O | 5.4 | 4.3 | 2.2 | 30.5 | 16.0 | · | · | ·
COc1ccc(C2=CC(=O)N(Nc3ccccc3)C2=O)cc1 | 54.4* | 81.2* | · | 48.5* | · | 50.3* | 55.3* | 77.2*
O=C(NC(Nc1nc2ccc([N+](=O)[O-])cc2s1)(C(F)(F)F)C(F)(F)F)c1ccccc1Cl | 66.0* | 71.4* | 22.9 | 77.7* | 6.9 | 75.6* | 67.8* | 86.0*
CC(Oc1ccc(Cl)cc1Cl)C(=O)NC1=NN(c2ccccc2)C(=O)C1 (stereo unspecified) | 10.9 | 61.3* | 93.9* | 52.2* | · | 33.4* | · | -52.1
N/C(=N\OC(=O)COc1ccc(Br)cc1)c1cccc([N+](=O)[O-])c1 | -12.1 | 6.2 | 0.7 | 0.9 | -3.1 | · | · | ·
C=CCOc1ccc(CN(C)Cc2nc3cc(C(F)(F)F)ccc3c(=O)[nH]2)cc1 | 10.5 | 11.9 | 5.6 | 27.0 | 16.8 | · | · | ·
C[C@H](CO)N1C[C@H](C)[C@@H](CN(C)S(=O)(=O)c2cccs2)Oc2ccc(NS(=O)(=O)c3ccccc3)cc2C1=O | 0.6 | 20.0 | · | 5.1 | 21.8 | · | · | ·
CC1CCCC(C)N1C(=O)c1cccc2c1-c1ccccc1/C2=N/O (stereo unspecified) | 25.6 | 50.0* | · | 42.5* | -3.2 | 38.9* | · | 43.9*
O=C1c2ccccc2C(=O)c2c(O)c(O)cc(O)c21 | 38.0 | 76.6* | · | 46.7* | -4.0 | 28.8 | · | 70.5*
Cc1cc(-c2ccc(N=Nc3c(S(=O)(=O)O)cc4cc(S(=O)(=O)O)cc(N)c4c3O)c(C)c2)ccc1N=Nc1c(S(=O)(=O)O)cc2cc(S(=O)(=O)O)cc(N)c2c1O | 54.9* | 72.0* | · | 64.5* | · | 65.7* | 46.6* | 77.3*
C[C@H](CO)N1C[C@H](C)[C@@H](CN(C)S(=O)(=O)c2cn(C)cn2)Oc2c(NS(=O)(=O)c3cccs3)cccc2C1=O | -0.1 | 9.1 | · | 18.1 | -8.5 | · | · | ·
Cc1ccc(C=Nc2ccccc2C#N)s1 | -5.5 | 5.2 | -10.3 | -5.8 | -0.3 | · | · | ·
SMILES | TIM10 inh | tim23-1 inh | SKKanGAS inh | tim10-1 inh | PfHsp90 yeast 2 | tim10-1 conf | tim10 confirm | tim23-1 conf
COc1ccc(/C=C(/C(=O)c2ccc(Cl)cc2Cl)n2cncn2)cc1 | 76.8* | 75.5* | -5.4 | 63.5* | 7.4 | 70.1* | 77.8* | 49.0*
CN(C)c1ccc(-n2cccc2/C=C/[N+](=O)[O-])cc1 | 92.0* | 89.5* | -6.3 | 86.5* | 107.3* | 86.1* | 94.7* | 78.2*
Cc1ccc(NC(=O)CSc2nc(O)cc(=O)n2C)cc1 | 10.1 | 16.4 | 39.9 | 13.9 | 11.0 | · | · | ·
CC(C)c1ccc(C(O)P(=O)(OC2CCCCC2)OC2CCCCC2)cc1 (stereo unspecified) | 34.0 | 57.6* | 13.5 | 43.9* | · | 26.1 | · | 46.0*
COc1ccc2noc3c2c1C(=O)c1ccccc1-3 | 38.9 | 68.8* | 4.8 | 60.8* | 0.2 | 70.7* | · | 72.2*
O=c1cc(-c2ccc(C3CCCCC3)cc2)[nH][nH]1 | 28.9 | 74.0* | 9.0 | 58.9* | 94.0* | 32.5* | · | -4.0
O=c1oc(C2(O)CCCCC2)cc2ccc(-c3ccc4[nH]ccc4c3)cc12 | 8.1 | 12.8 | · | 17.5 | 8.9 | · | · | ·
O/N=C/c1cc(Br)cc(Br)c1OCc1ccccc1 | -35.7 | 23.6 | 34.3 | 36.6 | -22.9 | · | · | ·
Cc1ccc(-c2csc(=S)[nH]2)cc1 | 19.4 | 26.7 | 1.4 | 19.9 | -4.2 | · | · | ·
c1ccc(Nc2nc(-c3ccccc3)nc3ccccc23)cc1 | 26.6 | 65.0* | -3.7 | 47.0* | -19.3 | 26.5 | · | 49.2*
Cc1ccc(S(=O)(=O)c2ccc([N+](=O)[O-])cn2)cc1 | 73.3* | 74.7* | 16.9 | 73.0* | 95.2* | 67.8* | 70.0* | 74.8*
CCC(NS(=O)(=O)c1ccc(C)cc1)C(=O)N1CCOCCOCCOCCOCC1 (stereo unspecified) | 2.6 | 12.4 | -0.4 | -18.4 | 36.1 | · | · | ·
CN1CCN(/N=C/c2ccc(N(c3ccccc3)c3ccccc3)cc2)CC1 | 29.6 | 76.3* | 9.6 | 49.6* | -55.7 | -35.0 | · | 38.2
COc1cc(OC)cc(-c2nc3ccccc3c(=O)n2OC(=O)c2ccc(Br)cc2)c1 | 61.5* | 58.1* | 8.7 | 48.9* | 1.3 | 38.3* | 34.5* | 72.0*
C[C@@H]1CN([C@@H](C)CO)C(=O)c2cc(NC(=O)C3CC3)ccc2O[C@@H]1CN(C)C(=O)NC1CCCCC1 | 3.0 | -2.4 | · | -6.3 | -3.4 | · | · | ·

Screens (PubChem BioAssay)
